{"source": "PubChem BioAssay (NCI)", "note": "Several values for one entry are separate records, joined by “and”; a condition that tells them apart may be missing. Identical values can stand only once. About 83,000 compounds went through this panel and 20% of them were active in at least one assay; those are over-represented in the sample as a whole.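 The endpoint reported here, percent growth, reads 100 for growth as untreated, 0 for no net growth and -100 for all cells dead.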 Activity calls are given as the source filed them. Where a SMILES comes first, the peptide text is derived from it. [ ]: non-standard residue; d: D form. ξ: configuration not given here. ξV = CC(C)C(N)C(=O)O", "data": [{"test_system": "KM12 colon", "experiment": "NCI-60 one-dose screen, 48 h (100 = growth as untreated, 0 = no growth, -100 = all killed)", "conditions": "0.0025 µM", "protocol": "(§1) Growth inhibition of the KM12 human tumor cell line is measured as a screen for anti-cancer activity. Cells are grown in 96 well plates and exposed to the test compound for 48 hours. Compounds are tested at a single concentration, which is 10^-5 M for most compounds. The reported endpoint is percent growth (GI% or GIPRCNT), where numbers from 0 - 100% represent growth inhibition, and numbers from -100% - 0 represent cell death. For example, a value of 40 represents 60% growth inhibition. A value of 0 means no net growth occurred over the course of the experiment. A value of -40 indicates 40% of cells at the beginning of the experiment died by the end of the experiment. A value of -100 means all cells are dead at the end of the experiment.\n(§2) NCI-60 Human Tumor Cell Lines Screen was performed using the standard one-dose NCI protocol, which is described in more detail at https://dtp.cancer.gov/discovery_development/nci-60/default.htm.\n(§3) Compounds with GIPRCNT values below 10 were considered active. Activity score was based on GIPRCNT using the following formula: […]\n(§4) Score is 0 for GIPRCNT values of 100 or above, 50 for GIPRCNT values of 0, and 100 for GIPRCNT values of -100.", "values": [{"smiles": "COc1cccc2c1C(=O)c1c(O)c3c(c(O)c1C2=O)C[C@@](O)(C(=O)CO)C[C@@H]3OC1CC(N)C(O)C(C)O1", "note": "(stereo not given in full)", "growth": "93.1% (inactive)"}]}, {"test_system": "KM12 colon", "experiment": "NCI-60 one-dose screen, 48 h (100 = growth as untreated, 0 = no growth, -100 = all killed)", "conditions": "1 µM", "protocol": "as §1, §2, §3, §4", "values": [{"smiles": "COc1cccc2c1C(=O)c1c(O)c3c(c(O)c1C2=O)C[C@@](O)(C(=O)CO)C[C@@H]3OC1CC(N)C(O)C(C)O1", "note": "(stereo not given in full)", "growth": "32.1% (inactive)"}]}, {"test_system": "KM12 colon", "experiment": "NCI-60 one-dose screen, 48 h (100 = growth as untreated, 0 = no growth, -100 = all killed)", "conditions": "10 µM", "protocol": "as §1, §2, §3, §4", "values": [{"smiles": "O=C(C(=Cc1ccccc1)C(=O)c1ccccc1)c1ccccc1", "growth": "47.8% (inactive) and 88.9% (inactive)"}, {"smiles": "O=C1C=C(O)c2ccccc2C1=O.[Ag]", "growth": "96.4% (inactive)"}, {"smiles": "O=c1ccn(C2CC(O)C(COC(c3ccccc3)(c3ccccc3)c3ccccc3)O2)c(=O)[nH]1", "note": "(stereo not given)", "growth": "90.4% (inactive)"}, {"smiles": "CS(=O)(=O)OC1CC(n2ccc(=O)[nH]c2=O)OC1COC(c1ccccc1)(c1ccccc1)c1ccccc1", "note": "(stereo not given)", "growth": "93.5% (inactive)"}, {"smiles": "COc1cccc2c1C(=O)c1c(O)c3c(c(O)c1C2=O)C[C@@](O)(C(=O)CO)C[C@@H]3OC1CC(N)C(O)C(C)O1", "note": "(stereo not given in full)", "growth": "4.23% (active)"}, {"smiles": "Nc1c2ccccc2nc2ccccc12", "growth": "19.1% (inactive) and 46.2% (inactive)"}, {"smiles": "Nc1ccc2cc3ccc(N)cc3nc2c1", "growth": "121% (inactive) and 9.1% (active)"}, {"smiles": "COc1cccc2c1C(=O)c1c(O)c3c(c(O)c1C2=O)C[C@@](O)(C(C)=O)C[C@@H]3OC1CC(N)C(O)C(C)O1", "note": "(stereo not given in full)", "growth": "-8.88% (active)"}, {"smiles": "CCCCCCCCCCCCCCCCCCOCC(COP(=O)([O-])OCC[N+](C)(C)C)OC", "note": "(stereo not given)", "growth": "29.7% (inactive)"}, {"smiles": "N=S(c1ccccc1[N+](=O)[O-])c1ccccc1[N+](=O)[O-]", "growth": "88.8% (inactive)"}, {"smiles": "CC(=O)Nc1cc(C)ccc1C", "growth": "97.4% (inactive)"}, {"smiles": "CCCCCC(C)c1ccc(O)c(C)c1", "note": "(stereo not given)", "growth": "106% (inactive)"}, {"smiles": "CC(C)C(NC(=O)CN)C(=O)O", "note": "(stereo not given) (H-Gly-[ξV]-OH)", "growth": "109% (inactive) and 106% (inactive)"}, {"smiles": "CC(=O)OCC(OC(C)=O)C(OC(C)=O)C(OC(C)=O)C(OC(C)=O)C(/C=N/Nc1ccccc1)=N/Nc1ccccc1", "note": "(stereo not given)", "growth": "45.3% (inactive)"}, {"smiles": "CC1=CC(C)=Nc2ccc(Cl)cc2N1", "growth": "100% (inactive)"}, {"smiles": "Clc1ccc(/C=C/c2ccccn2)c(Cl)c1", "growth": "71.4% (inactive)"}, {"smiles": "CC[N+](CC)=c1ccc2nc3c(cc(N)c4ccccc43)oc-2c1", "growth": "-44.2% (active)"}, {"smiles": "COc1ccc(CC(=O)c2ccc(O)cc2O)cc1", "growth": "122% (inactive)"}, {"smiles": "CCN1/C(=C/C=C/C=C/c2sc3ccccc3[n+]2CC)Sc2ccccc21", "growth": "-88.3% (active)"}, {"smiles": "CSC1SCC2C(=O)N(C)C(C(C)C)C(=O)OCC(NC(=O)c3cnc4ccccc4n3)C(=O)NC(C)C(=O)N(C)C1C(=O)N(C)C(C(C)C)C(=O)OCC(NC(=O)c1cnc3ccccc3n1)C(=O)NC(C)C(=O)N2C", "note": "(stereo not given)", "growth": "-5.74% (active)"}, {"smiles": "OCC1OC(n2cnc3c(=S)nc[nH]c32)C(O)C1O", "note": "(stereo not given)", "growth": "108% (inactive) and 60.4% (inactive)"}, {"smiles": "CN1CCN(CCCN2c3ccccc3Sc3ccc(C(F)(F)F)cc32)CC1", "growth": "40.2% (inactive)"}, {"smiles": "O=C(/C=C/c1cccnc1)c1ccccc1", "growth": "51.4% (inactive)"}, {"smiles": "NNc1ccc2ccccc2c1", "growth": "74.3% (inactive) and 98.7% (inactive)"}, {"smiles": "CCN(CC)c1ccc(NC(C(=O)c2ccccc2)c2ccccc2)cc1", "note": "(stereo not given)", "growth": "65.1% (inactive)"}, {"smiles": "OC(CN1CCCC2CCCCC21)c1cc2ccccc2c2ccccc12", "note": "(stereo not given)", "growth": "15.9% (inactive)"}, {"smiles": "CCCCCCCCCCCCSC(=NC)NC", "growth": "17.1% (inactive) and 44.8% (inactive)"}, {"smiles": "Oc1ccc(N=Nc2ccccn2)c(O)c1", "growth": "26.9% (inactive)"}, {"smiles": "COC(=O)C1C(O)C(C)C(O)C(C)C=C(C)C2=C3C(=C(C)C(=O)c4c(O)c(c(C)c(OC(C)=O)c43)NC(=O)C(C)=C/C=C\\C(C)C(O)C(C)C1O)OCO2", "note": "(stereo not given)", "growth": "103% (inactive)"}, {"smiles": "O=C(O)COc1ccc(OCC(=O)O)cc1", "growth": "8.16% (active)"}, {"smiles": "Cc1cc(NS(=O)(=O)c2ccc(N=Nc3cc(N=Nc4ccc(S(=O)(=O)Nc5cc(C)nc(C)n5)cc4)c4c(NC(=O)C(Cl)Cl)cccc4c3OC(=O)C(Cl)Cl)cc2)nc(C)n1", "note": "(tested in a mixture with another compound)", "growth": "107% (inactive) and 106% (inactive)"}, {"smiles": "COC(=O)C1=COC(C)C2C[n+]3ccc4c([nH]c5ccccc54)c3CC12", "note": "(stereo not given)", "growth": "102% (inactive) and 97.8% (inactive)"}, {"smiles": "CN(C)C(=S)SC(=S)N(C)C", "growth": "110% (inactive) and 97.3% (inactive)"}, {"smiles": "OCC(O)C(O)C(O)C(/C=N/Nc1ccccc1)=N/Nc1ccccc1", "note": "(stereo not given)", "growth": "75.1% (inactive)"}, {"smiles": "NC1=C(Cl)C(=O)c2ccccc2C1=O", "growth": "65.3% (inactive)"}, {"smiles": "Cc1cc(O)c(C(C)C)cc1Cl", "growth": "112% (inactive)"}, {"smiles": "NNc1c2ccccc2nc2ccccc12", "growth": "36.7% (inactive)"}]}, {"test_system": "KM12 colon", "experiment": "NCI-60 one-dose screen, 48 h (100 = growth as untreated, 0 = no growth, -100 = all killed)", "conditions": "100 µM", "protocol": "as §1, §2, §3, §4", "values": [{"smiles": "O=c1ccn(C2CC(O)C(COC(c3ccccc3)(c3ccccc3)c3ccccc3)O2)c(=O)[nH]1", "note": "(stereo not given)", "growth": "40.3% (inactive)"}]}]}
